Compound activity deposited in PubChem by several laboratories.
This is a sample that favours compounds with a hit; in the whole collection about 4% have one here.
Mdm2 MdmX PPI: inhibitors of human Mdm2-MdmX association, primary screen, cell-based, luminescence, split luciferase, SaOS-2, uHTS; inhibition, % at 8 µM; SaOS-2 split-luciferase Mdm2/MdmX complementation; Protein Mdm4 (Homo sapiens) + E3 ubiquitin-protein ligase Mdm2 (Homo sapiens), …; actives 3% (n = 330,000);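 active = inhibition of at least 50% at 8 µM in the primary screen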
Target sequence (O15151 whole entry, looked up): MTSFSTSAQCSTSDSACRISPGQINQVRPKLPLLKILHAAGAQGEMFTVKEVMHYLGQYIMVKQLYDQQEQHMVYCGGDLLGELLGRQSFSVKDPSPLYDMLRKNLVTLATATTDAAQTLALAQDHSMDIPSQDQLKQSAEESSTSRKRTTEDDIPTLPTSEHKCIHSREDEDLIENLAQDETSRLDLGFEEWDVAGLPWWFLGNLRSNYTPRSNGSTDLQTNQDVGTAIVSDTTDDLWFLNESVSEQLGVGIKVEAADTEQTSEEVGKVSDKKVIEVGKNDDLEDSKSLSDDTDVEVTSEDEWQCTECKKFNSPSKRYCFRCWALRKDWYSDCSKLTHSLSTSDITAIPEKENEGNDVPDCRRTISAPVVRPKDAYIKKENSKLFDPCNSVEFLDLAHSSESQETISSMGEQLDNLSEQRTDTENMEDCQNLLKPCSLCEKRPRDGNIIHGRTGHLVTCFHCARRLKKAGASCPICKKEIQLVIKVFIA
Target sequence (Q00987 whole entry, looked up): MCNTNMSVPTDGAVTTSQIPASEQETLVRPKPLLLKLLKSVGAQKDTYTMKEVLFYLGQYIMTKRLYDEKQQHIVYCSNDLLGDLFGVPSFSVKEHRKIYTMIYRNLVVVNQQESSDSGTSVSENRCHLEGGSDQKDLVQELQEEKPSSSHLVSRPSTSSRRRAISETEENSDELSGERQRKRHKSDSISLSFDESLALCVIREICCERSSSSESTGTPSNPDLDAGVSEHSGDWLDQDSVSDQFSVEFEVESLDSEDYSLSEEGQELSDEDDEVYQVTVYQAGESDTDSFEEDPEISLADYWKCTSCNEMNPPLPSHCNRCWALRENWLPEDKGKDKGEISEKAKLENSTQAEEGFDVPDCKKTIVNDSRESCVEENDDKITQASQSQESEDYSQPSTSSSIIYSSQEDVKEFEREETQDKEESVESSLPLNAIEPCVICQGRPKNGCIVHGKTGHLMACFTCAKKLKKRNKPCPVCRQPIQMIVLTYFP
Gli-Sufu antag: Gli-Sufu pathway antagonists, primary screen, luciferase luminescence, Sufu-KO-LIGHT cells, uHTS | inhibition, % at 5 µM | Sufu-KO-LIGHT fibroblasts, Gli luciferase reporter luminescence | actives 0.74% (n = 340,000);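 active = inhibition above about 55%, limit read from the data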
CSC inhib: cancer stem cell viability inhibitors, primary screen, luminescence; cancer stem cell-like cells viability; inhibition, % at 7.5 µM; actives 1.1% (n = 300,000); AID 2717, 2010; in the data active = inhibition above about 75%; tested in HMLE shEcad cells
Shn3 3UTR inh: reduction of Shn3 3'UTR firefly luciferase signal, primary screen, Schnurri-3 inhibitor project, cell-based, Clone20 osteoblasts, set 2; Clone20 osteoblast Shn3 3'UTR firefly luciferase, 24 h; inhibition, % at 12.5 µM; actives 0.52% (n = 360,000);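 active = mean inhibition of at least 75% with every replicate also reaching 75%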
PAX8 inh HTS: inhibitors of PAX8-driven TPO luciferase reporter, primary screen, RMG-I cells, single concentration. SteadyGlo, 24 h. inhibition, % at 12.6 µM. actives 1.2% (n = 360,000). AID 652154, 2013;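 active = mean replicate inhibition at least 60% with every replicate also reaching 60%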;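 also: luciferase light reporting Pax8 driven TPO promoter activity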
Beta apoptosis: inhibitors of cytokine-induced beta cell apoptosis, primary screen, luminescence; AID 435005, 2010; protection from apoptosis, % (no concentration beside the values); actives 0.8% (n = 300,000); INS-1E cytokine-induced death, ATP luminescence, 48 h; percent of positive-control rescue, neutral wells zero;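 active = Every replicate reaches about 75%, or at least half do and their mean reaches it too, limit read from the data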;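 also: higher means more ATP so stronger rescue from cytokine killing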
Mdm2 MdmX conf: Mdm2-MdmX complex disruptors, retested hits, confirmation, luminescence, single concentration | AID 489028, 2010 | actives 55% (n = 10,000) | shares compounds with Mdm2 MdmX PPI | Mdm2-MdmX binding, luminescent assay | inhibition, % at 8 µM; in the data active = inhibition above about 40%
Full FLuc ctr: full-length luciferase signal inhibition, confirmation, counter-screen for Mdm2/MdmX interaction inhibitor project, cell-based, single concentration, SaOS-2; shares compounds with Mdm2 MdmX PPI; SaOS-2 full-length luciferase counterscreen, luminescence; inhibition, % at 8 µM; actives 77% (n = 6,200); AID 504607, 2011;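 active = mean inhibition at 8 µM reaching about 37%, which flags the compound as non-specific, limit read from the data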;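 also: p53-null SaOS-2 cells with luciferase driven by a doxycycline-inducible promoter; compound on cells about two nights before reading with doxycycline added after day one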
Numbers stand for hits; 0 = inactive; - = not tested or not shown.

SMILES	Mdm2 MdmX PPI	Gli-Sufu antag	CSC inhib	Shn3 3UTR inh	PAX8 inh HTS	Beta apoptosis	Mdm2 MdmX conf	Full FLuc ctr
CC(=O)Nc1sc(NC(=O)c2ccc(Cl)cc2)nc1-c1cccs1	0	0	0	0	-	0	-	-
O=C(N/N=C/c1cccc(C(F)(F)F)c1)C1CCN(c2ncc(C(F)(F)F)cc2Cl)CC1	63.6	0	0	0	-	-	0	-
Cc1sc2ncnc(N3CCC(C(=O)Nc4ccc(Br)cc4Br)CC3)c2c1C	56.9	0	0	0	0	0	47.4	87.4
O=C(N/N=C/c1ccc(O)c2ncccc12)c1cccc(Br)c1	86.6	0	0	90.9	71.9	108.8	54.5	0
Cc1ccc(C(=O)COC(=O)COc2ccccc2[N+](=O)[O-])s1	0	0	0	0	0	0	-	-
NS(=O)(=O)c1ccc(NC(=O)CSc2ccccc2)cc1	0	0	0	0	0	0	-	-
N#Cc1ccc(Nc2nc(-c3ccc(O)cc3O)cs2)cc1C(F)(F)F	69	0	85	0	-	0	61	55
CCCNC(=O)N(C)C[C@H]1Oc2cc(-c3cncnc3)ccc2S(=O)(=O)N([C@H](C)CO)C[C@H]1C	-	-	-	-	0	-	-	-
CCCCN(CC)C(=O)c1cc2c(=O)[nH]c3ccc(C)cc3c2s1	0	0	0	0	0	0	-	-
O=C(C[C@@H]1C=C[C@H](NC(=O)Nc2ccccc2F)[C@H](CO)O1)NCc1ccc(-c2ccccc2)cc1	-	-	-	-	0	-	-	-
CC(=O)c1ccc(NC(=O)C2CCCN(c3ncnc4c3nc3n4CCCCC3)C2)cc1 (stereo not given)	0	0	-	0	0	0	-	-
C[C@@H]1CN([C@@H](C)CO)C(=O)Cc2cc(NS(=O)(=O)c3cn(C)cn3)ccc2O[C@@H]1CN(C)C(=O)NC1CCCCC1	-	-	-	-	0	-	-	-
CSc1cccc(NC(=O)C2CCCN(c3ncnc4c3nc3n4CCCCC3)C2)c1 (stereo not given)	57	0	0	0	0	0	0	-
Cc1cc2c(cc1C)-c1nnc(-c3ccc4ccccc4n3)n1C(C)(C)C2	70	-	0	-	-	0	0	-
CC(=O)Nc1sc(C)c(C)c1C(=O)OCC(=O)N(CC(C)C)c1c(N)n(Cc2ccccc2)c(=O)[nH]c1=O	100	0	81	0	0	0	0	-
CC(=O)c1c(C)[nH]c(C(=O)N2CCN(c3ccc(F)cc3)CC2)c1C	0	0	-	0	-	0	-	-
Cc1cc(/C=C(\C#N)C(=O)NCCc2c[nH]c3ccccc23)c(C)n1C	0	0	0	0	0	0	-	-
C=CCn1c(C)cc(C(=O)CN2NS(=O)(=O)c3ccccc3C2=O)c1C	64	0	0	0	0	0	0	-
CCC1(c2ccccc2)NC(=O)N(CC(=O)Nc2cc(S(=O)(=O)N3CCCCCC3)ccc2OC)C1=O (stereo not given)	51.3	0	0	0	0	0	42.6	78.4
O=C(CCCN1C(=O)/C(=C\c2cccs2)SC1=S)Nc1ccc(C(=O)O)cc1	0	0	0	0	0	0	-	-
O=C1c2ccccc2C(=O)c2[nH]c(=O)[nH]c21	69.0	0	-	0	91.5	-	43.9	47.6
Nc1ccccc1C#Cc1ccc([N+](=O)[O-])cc1	0	0	0	0	0	0	-	-
COc1ccc(-n2nnc3c(=O)n(CC(=O)Nc4ccc5c(c4)OCCO5)cnc32)cc1OC	80	0	0	0	-	0	0	-
COc1cc(OC)c(C(=O)C=Cc2ccc(OC)c(OC)c2)c(OC)c1	-	0	-	0	0	-	-	-
COC(=O)c1cccc2c1-c1ccccc1/C2=N/O	83.5	0	0	0	-	0	75.5	37.3
SMILES	Mdm2 MdmX PPI	Gli-Sufu antag	CSC inhib	Shn3 3UTR inh	PAX8 inh HTS	Beta apoptosis	Mdm2 MdmX conf	Full FLuc ctr
CCS(=O)(=O)c1ncc(Cl)c(C(=O)Nc2ccccc2OC)n1	96	0	0	97	0	84	100	45
CCCNC(=O)[C@H]1[C@H](CO)[C@H]2Cn3c(ccc(C4=CCCCC4)c3=O)[C@@H]1N2CCC	-	-	-	-	0	-	-	-
CN1c2ccc(Br)cc2[C@H]2[C@H](CCN2C(=O)Nc2cc(F)ccc2F)[C@H]1CO	-	-	-	-	0	-	-	-
Oc1ccc(-c2csc(Nc3ccc4c(c3)OCO4)n2)c(O)c1	-	0	-	0	0	-	-	-
CCN(CC)c1ccc(/C=N/NC(=O)c2ccco2)cc1	-	0	0	0	0	0	-	-
O=C(Nc1cc(Cl)ccc1-n1cncn1)c1ccc([N+](=O)[O-])s1	58.4	0	0	0	-	102.0	0	-
COC(=O)c1ccc(C(=O)NC2CCCc3c2cnn3-c2ccccc2F)nc1 (stereo not given)	0	0	0	0	0	0	-	-
C[C@H]1CN([C@@H](C)CO)C(=O)c2cc(NS(=O)(=O)c3cn(C)cn3)ccc2O[C@@H]1CN(C)C	-	-	-	-	0	-	-	-
COc1ccccc1-n1c(-c2ccccc2)c[nH]c1=S	-	0	-	0	0	-	-	-
COc1ccc(-c2oc3ccccc3c(=O)c2OC(=O)c2ccc(C)cc2)cc1	79.5	0	0	0	-	0	52.7	0
O=C(Nc1ccc2c(c1)CCC2)c1cnn2c1NC(c1ccco1)CC2C(F)(F)F (stereo not given)	88	0	0	0	-	0	54	79
COc1ccc(/C=C(/NC(=O)c2ccccc2)c2nc3ccccc3[nH]2)cc1OC	0	0	0	0	-	0	-	-
S=C(Nc1ccc(Cl)c(Cl)c1)NC1CCCCC1	85	0	0	0	-	0	50	62
O=C1CC(c2ccc3c(c2)OCCO3)Oc2ccc([N+](=O)[O-])cc21 (stereo not given)	72	0	77	0	0	0	72	144
CCOC(=O)CN1C(=O)C(C)(C)Oc2ccc(C(=O)Nc3ccccc3OC)cc21	0	0	0	0	0	0	-	-
O=C(c1cccc(F)c1)N1CC[C@@H]2[C@H](CO)Nc3ccc(-c4cccc(F)c4)cc3[C@@H]21	-	-	-	-	0	-	-	-
